The supplement of paper PMC6897291

What was measured:
U-2932 [1] = test: growth inhibition by drug alone (1 - RLU/untreated control) (fraction); higher = stronger inhibition; conditions: 177Lu-lilotomab satetraxetan 0 ug/ml
Outline: (§1)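 Growth inhibition was calculated from RealTime-Glo RLU against untreated no-drug wells. Values equal 1 − RLU/mean of 48 untreated no-drug wells per plate, read daily from day 3 after 1 h at 37°C. RIVA and U-2932 cells, with or without 18 h pretreatment by a radiolabelled anti-CD37 antibody conjugate (~600 MBq/mg; 0.5 µg/ml RIVA, 1 µg/ml U-2932), were washed and plated at 3,000 cells/well on compound-printed plates at 10/100 nM (RIVA) or 10/1,000 nM (U-2932).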

RIVA [2] = test: as above; conditions: 177Lu-lilotomab satetraxetan 0 ug/ml
Outline: as §1

U-2932 [3] = test: growth inhibition by drug plus 177Lu-lilotomab satetraxetan (1 - RLU/untreated control) (fraction); higher = stronger inhibition; conditions: 177Lu-lilotomab satetraxetan 1 ug/ml
Outline: as §1

RIVA [4] = test: as above; conditions: 177Lu-lilotomab satetraxetan 0.5 ug/ml
Outline: as §1

| Compound | growth inhibition by drug alone (U-2932 [1]; 10 nM, time (day): 3) | growth inhibition by drug alone (U-2932 [1]; 10 nM, time (day): 4) | growth inhibition by drug alone (U-2932 [1]; 10 nM, time (day): 5) | growth inhibition by drug alone (U-2932 [1]; 10 nM, time (day): 6) | growth inhibition by drug alone (U-2932 [1]; 1000 nM, time (day): 3) | growth inhibition by drug alone (U-2932 [1]; 1000 nM, time (day): 4) | growth inhibition by drug alone (U-2932 [1]; 1000 nM, time (day): 5) | growth inhibition by drug alone (U-2932 [1]; 1000 nM, time (day): 6) | growth inhibition by drug alone (RIVA [2]; 10 nM, time (day): 3) | growth inhibition by drug alone (RIVA [2]; 10 nM, time (day): 4) | growth inhibition by drug alone (RIVA [2]; 10 nM, time (day): 5) | growth inhibition by drug alone (RIVA [2]; 10 nM, time (day): 6) | growth inhibition by drug alone (RIVA [2]; 100 nM, time (day): 3) | growth inhibition by drug alone (RIVA [2]; 100 nM, time (day): 4) | growth inhibition by drug alone (RIVA [2]; 100 nM, time (day): 5) | growth inhibition by drug alone (RIVA [2]; 100 nM, time (day): 6) | growth inhibition by drug plus 177Lu-lilotomab satetraxetan (U-2932 [3]; 10 nM, time (day): 3) | growth inhibition by drug plus 177Lu-lilotomab satetraxetan (U-2932 [3]; 10 nM, time (day): 4) | growth inhibition by drug plus 177Lu-lilotomab satetraxetan (U-2932 [3]; 10 nM, time (day): 5) | growth inhibition by drug plus 177Lu-lilotomab satetraxetan (U-2932 [3]; 10 nM, time (day): 6) | growth inhibition by drug plus 177Lu-lilotomab satetraxetan (U-2932 [3]; 1000 nM, time (day): 3) | growth inhibition by drug plus 177Lu-lilotomab satetraxetan (U-2932 [3]; 1000 nM, time (day): 4) | growth inhibition by drug plus 177Lu-lilotomab satetraxetan (U-2932 [3]; 1000 nM, time (day): 5) | growth inhibition by drug plus 177Lu-lilotomab satetraxetan (U-2932 [3]; 1000 nM, time (day): 6) | growth inhibition by drug plus 177Lu-lilotomab satetraxetan (RIVA [4]; 10 nM, time (day): 3) | growth inhibition by drug plus 177Lu-lilotomab satetraxetan (RIVA [4]; 10 nM, time (day): 4) | growth inhibition by drug plus 177Lu-lilotomab satetraxetan (RIVA [4]; 10 nM, time (day): 5) | growth inhibition by drug plus 177Lu-lilotomab satetraxetan (RIVA [4]; 10 nM, time (day): 6) | growth inhibition by drug plus 177Lu-lilotomab satetraxetan (RIVA [4]; 100 nM, time (day): 3) | growth inhibition by drug plus 177Lu-lilotomab satetraxetan (RIVA [4]; 100 nM, time (day): 4) | growth inhibition by drug plus 177Lu-lilotomab satetraxetan (RIVA [4]; 100 nM, time (day): 5) | growth inhibition by drug plus 177Lu-lilotomab satetraxetan (RIVA [4]; 100 nM, time (day): 6) |
| --- | --- | --- | --- | --- | --- | --- | --- | --- | --- | --- | --- | --- | --- | --- | --- | --- | --- | --- | --- | --- | --- | --- | --- | --- | --- | --- | --- | --- | --- | --- | --- | --- |
| CCCCCCCCc1ccc(CCC(N)(CO)CO)cc1 [Fingolimod (FTY720)] | 0.0955 | 0.0585 | 0.0453 | -0.1 | 0.0228 | 0.0231 | 0.00428 | -0.0571 | 0.0298 | 0.0648 | -0.0103 | -0.296 | -0.16 | -0.13 | -0.129 | -0.231 | 0.0534 | 0.0695 | 0.13 | 0.219 | -0.0305 | 0.0614 | 0.0905 | 0.203 | 0.437 | 0.577 | 0.586 | 0.614 | 0.364 | 0.447 | 0.474 | 0.484 |
| Cc1ccc(C(=O)Nc2ccc(CN3CCN(C)CC3)c(C(F)(F)F)c2)cc1C#Cc1cnc2cccnn12 | -0.0855 | -0.101 | -0.212 | -0.304 | 0.619 | 0.711 | 0.699 | 0.718 | -0.13 | -0.226 | -0.275 | -0.383 | 0.59 | 0.607 | 0.6 | 0.53 | -0.1 | -0.0253 | 0.0155 | 0.0448 | 0.74 | 0.819 | 0.844 | 0.883 | 0.39 | 0.475 | 0.499 | 0.509 | 0.689 | 0.752 | 0.77 | 0.788 |
| C#CCN(C)CC1=Cc2ccccc2Oc2ccccc21 | 0.0712 | 0.0296 | -0.0381 | -0.0948 | 0.056 | 0.0596 | 0.000991 | 0.0366 | -0.0236 | -0.0211 | -0.0438 | -0.145 | -0.121 | -0.0828 | -0.112 | -0.138 | 0.0301 | 0.075 | 0.128 | 0.198 | 0.0289 | 0.0839 | 0.129 | 0.233 | 0.602 | 0.618 | 0.628 | 0.62 | 0.573 | 0.617 | 0.634 | 0.63 |
| O=c1[nH]cc(F)c(=O)[nH]1 [Adrucil (Fluorouracil)] | 0.0617 | 0.0194 | 0.0184 | -0.211 | 0.0564 | 0.0179 | 0.00587 | -0.153 | -0.0691 | -0.144 | -0.384 | -0.72 | -0.6 | -0.481 | -0.493 | -0.619 | -0.0549 | 0.00352 | 0.0517 | 0.0335 | 0.0514 | 0.0854 | 0.184 | 0.275 | 0.421 | 0.521 | 0.54 | 0.555 | 0.398 | 0.483 | 0.493 | 0.512 |
| CCOc1cc2ncc(C#N)c(Nc3ccc(F)c(Cl)c3)c2cc1NC(=O)/C=C/CN(C)C [Pelitinib (EKB-569)] | -0.0434 | -0.0318 | -0.0741 | -0.211 | 0.227 | 0.204 | 0.154 | 0.148 | -0.202 | -0.214 | -0.259 | -0.439 | -0.558 | -0.51 | -0.627 | -0.809 | -0.0948 | -0.0187 | -0.0319 | -0.0653 | 0.276 | 0.3 | 0.292 | 0.357 | 0.334 | 0.432 | 0.448 | 0.476 | 0.182 | 0.368 | 0.372 | 0.405 |
| CC(C)[C@H](C(=O)Nc1ccc(C(=O)NO)cc1)c1ccccc1 | 0.0244 | 0.00418 | -0.0183 | -0.000531 | 0.96 | 0.964 | 0.973 | 0.98 | -0.0258 | -0.0463 | -0.0451 | -0.103 | 0.935 | 0.907 | 0.897 | 0.884 | 0.037 | 0.0315 | 0.0282 | 0.152 | 0.961 | 0.969 | 0.978 | 0.985 | 0.524 | 0.584 | 0.602 | 0.599 | 0.939 | 0.934 | 0.937 | 0.94 |
| CN(C)C/C=C/C(=O)Nc1cc2c(Nc3ccc(F)c(Cl)c3)ncnc2cc1O[C@H]1CCOC1 [Afatinib (BIBW2992)] | 0.0755 | 0.0672 | 0.0124 | -0.039 | 0.0101 | 0.0989 | 0.0569 | 0.0902 | 0.0532 | -0.016 | -0.0806 | -0.333 | -0.091 | -0.147 | -0.146 | -0.262 | 0.0397 | 0.0532 | 0.0798 | 0.0941 | -0.123 | 0.0652 | 0.0526 | 0.121 | 0.437 | 0.523 | 0.544 | 0.558 | 0.389 | 0.492 | 0.493 | 0.456 |
